Tcruzi_prolif: T. cruzi intracellular proliferation inhibitors, primary screen, cell-based, beta-gal Tulahuen parasites, NIH3T3 host, luminescence | T. cruzi beta-gal in NIH3T3, GalScreen luminescence, 90 h | inhibition, % at 8.34 µM | actives 5.9% (n = 77,000);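 active = mean inhibition above about 93%, with at least 55% of replicates each passing it, limit read from the data, passing the limit was not always enough; inconclusive = only one of those two conditions holds; inactive = neither condition holds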
Pf_Dd2_inh: P. falciparum Dd2 growth inhibitors, primary screen, SYBR Green fluorescence, single dose replicates; activity change, % at 10 µM; actives 2.3% (n = 94,000); 72 h; active compounds read low; AID 1159554, 2015; in the data active = activity change below about -80%; inconclusive = no clear call, values can overlap the other calls
C_diff_growth: C. difficile growth inhibitors, primary screen, HTS; growth activity, negative = inhibition, % at 16 µg/mL (by protocol); AID 1259249, 2017; actives 0.25% (n = 86,000); Clostridium difficile clinical isolate growth, OD600, 24 h; active compounds read low;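 active = mean growth activity at or below -80% and every replicate also at or below -80%; inconclusive = mean at or below -80% but some replicate above -80%; inactive = mean growth activity above -80%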;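 also: 0% = DMSO wells and -100% = levofloxacin 16 µg/mL wells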
Numbers without * were called inactive; ? = inconclusive; nt = no result given. Most compounds without a hit are left out; they make up all but 6.8% or so of the library.

SMILES Tcruzi_prolif Pf_Dd2_inh C_diff_growth
C[C@H]1CN([C@@H](C)CO)C(=O)c2cc(NC(=O)CCCCCC(=O)Nc3ccccc3N)ccc2O[C@H]1CN(C)Cc1ccc(C(F)(F)F)cc1 90 -25 0
C[C@@H]1CN([C@@H](C)CO)C(=O)c2cc(NC(=O)Nc3cccc4ccccc34)ccc2O[C@@H](C)CCCCO[C@@H]1CN(C)Cc1ccc(C(=O)O)cc1 -1 -33 4
COCC#Cc1ccc(CC[C@H]2O[C@H]3CC[C@@H](CO)O[C@H]3C[C@@H]2n2cc(C3CC3)nn2)cc1 nt -89* 5
CN1C(=O)c2cc(NC(=O)NC3CCCC3)ccc2OC[C@@H]2O[C@@H](CC(=O)NCC3CC3)CC[C@H]21 -1 7 -4
COc1ccccc1CNC(=O)C[C@@H]1C[C@H]2c3cc(NC(=O)Nc4ccc(C(F)(F)F)cc4)ccc3O[C@H]2[C@H](CO)O1 88 -53 1
COc1ccc(NC(=O)N(C)C[C@@H]2OCCCC[C@@H](C)Oc3ccc(NC(=O)Nc4ccc(C(F)(F)F)cc4)cc3C(=O)N([C@H](C)CO)C[C@@H]2C)cc1 65 41 0
C[C@H]1CN([C@@H](C)CO)C(=O)c2cccc(NC(=O)CCCCCC(=O)Nc3ccccc3N)c2O[C@H]1CN(C)CC1CCCCC1 nt -83* -3
CC(C)CC#Cc1ccc([C@@H]2[C@H](CO)N3CCCCN(C(=O)NC4CCCC4)C[C@@H]23)cc1 31 -36 19
CO[C@@H](CN(C)S(=O)(=O)c1ccccc1)[C@H](C)CN(Cc1ccccc1Cl)[C@@H](C)CO -31 -15 nt
C[C@H](CO)N1C[C@H](C)[C@@H](CN(C)Cc2ccc(Oc3ccccc3)cc2)Oc2ccc(NC(=O)Nc3ccc(F)cc3)cc2CC1=O 56 -82* 63
C[C@H]1CCCCO[C@H](CN(C)Cc2ccccc2)[C@@H](C)CN([C@@H](C)CO)C(=O)c2cc(N(C)C)ccc2O1 -36 nt -1
CC(C)CC#Cc1ccc([C@H]2[C@@H](CO)N3C(=O)CN(C(=O)Cc4cccnc4)C[C@H]23)cc1 nt -12 46
COc1ccc2c3c([nH]c2c1)[C@H](CO)N(C(=O)Nc1ccc(F)cc1)CC31CN(Cc2ccc(F)cc2)C1 nt -82* 1
CN(C)C(=O)C[C@H]1CC[C@@H]2[C@H](COC[C@@H](O)CN2CC2CCCC2)O1 -5 -5 7
O=C(Cc1ccncc1)Nc1ccc2c(c1)[C@H]1C[C@H](CC(=O)N3CCCCC3)O[C@@H](CO)[C@H]1O2 -21 10 1
C[C@H]1CN([C@@H](C)CO)C(=O)c2cc(/C=C/c3ccccc3)cnc2O[C@H]1CN(C)C(=O)Cc1cccnc1 nt -9 -4
COc1ccc(S(=O)(=O)Nc2ccc3c(c2)C(=O)N([C@@H](C)CO)C[C@H](C)[C@@H](CN(C)C(=O)Nc2ccc(C(F)(F)F)cc2)OCCCC[C@@H](C)O3)cc1 88 -84* -6
CC(C)NC[C@@H]1[C@@H](c2ccc(C3=CCCCC3)cc2)[C@@H](CO)N1C(=O)CC1CC1 nt -83* 5
C[C@H]1CN([C@@H](C)CO)C(=O)c2cccc(NC(=O)c3nc4ccccc4s3)c2O[C@H]1CN(C)C(=O)Nc1cccc2ccccc12 74 -27 nt
COc1ccc(CN(C)C[C@H]2OCCCC[C@@H](C)Oc3ccc(NC(=O)Nc4cccc5ccccc45)cc3C(=O)N([C@H](C)CO)C[C@H]2C)cc1 118 -87* -11
Cc1noc(C)c1S(=O)(=O)N(C)C[C@H]1OCCCC[C@@H](C)Oc2ccc(NC(=O)CCCCCC(=O)Nc3ccccc3N)cc2C(=O)N([C@@H](C)CO)C[C@@H]1C 33 -81* -3
COC(=O)C[C@H]1CC[C@@H]2[C@H](COc3ccc(NC(=O)c4cscn4)cc3C(=O)N2C)O1 31 -15 3
O=C(C[C@@H]1CC[C@H](NS(=O)(=O)c2cccc(F)c2)[C@H](CO)O1)NCc1ccc2c(c1)OCO2 2 -9 nt
C[C@H](CO)N1C[C@H](C)[C@@H](CN(C)C(=O)c2cc(Cl)cc(Cl)c2)OCc2ccccc2-c2c(n(C)c3ccccc23)C1=O nt -37 3
C[C@H]1CCCCO[C@H](CN(C)C(=O)Nc2cccc3ccccc23)[C@@H](C)CN([C@@H](C)CO)C(=O)c2cc(NS(=O)(=O)c3ccc(F)cc3)ccc2O1 88 -63 -5
SMILES Tcruzi_prolif Pf_Dd2_inh C_diff_growth
CC(C)C#Cc1ccc2c(c1)O[C@H](CN(C)C(=O)Nc1ccccc1)[C@@H](C)CN([C@H](C)CO)S2(=O)=O nt 13 -6
CN1CCCCN2[C@@H](CO)[C@@H](c3ccc(C#Cc4ccccc4F)cc3)[C@@H]2C1 93 -47 10
C[C@@H]1CCCCO[C@@H](CN(C)C(=O)NC2CCCCC2)[C@H](C)CN([C@H](C)CO)C(=O)c2cc(NC(=O)C3CCCCC3)ccc2O1 66 -60 -3
COc1ccc(CN(C)C[C@H]2OCCCC[C@@H](C)Oc3ccc(NC(=O)Nc4cccc5ccccc45)cc3C(=O)N([C@@H](C)CO)C[C@H]2C)cc1 122 -89* -18
C[C@H]1CCCCO[C@H](CN(C)C(=O)Nc2ccc(C(F)(F)F)cc2)[C@@H](C)CN([C@@H](C)CO)C(=O)c2cc(NC(=O)Nc3ccc(F)cc3)ccc2O1 101 -80* 5
C[C@H](CO)N1C[C@H](C)[C@H](CN(C)Cc2ccccc2)Oc2ccc(NC(=O)Nc3cccc4ccccc34)cc2C1=O -13 16 2
C[C@H]1CN([C@@H](C)CO)C(=O)c2cc(NC(=O)Nc3ccc(C(F)(F)F)cc3)ccc2O[C@@H]1CN(C)Cc1ccc(C(=O)Nc2ccccc2N)cc1 -97 -93* nt
Cc1ccc(S(=O)(=O)N(C)C[C@H]2Oc3c(NC(=O)Nc4ccc(F)cc4)cccc3C(=O)N([C@@H](C)CO)C[C@H]2C)cc1 41 -33 -12
C[C@@H]1CCCCO[C@@H](CN(C)C(=O)Nc2ccc(F)cc2)[C@@H](C)CN([C@H](C)CO)C(=O)c2cc(NC(=O)Cc3ccccc3)ccc2O1 56 -24 1
C[C@@H]1CN([C@@H](C)CO)C(=O)CCCn2cc(nn2)CO[C@@H]1CN(C)C(=O)Cc1ccccc1 -58 0 -2
C[C@H](CO)N1C[C@H](C)[C@H](CN(C)C(=O)Nc2ccc(-c3ccccc3)cc2)OCc2ccccc2-c2c(n(C)c3ccccc23)C1=O nt -89* 3
C[C@@H]1CN([C@@H](C)CO)C(=O)c2cc(-c3cccnc3)cnc2O[C@H]1CN(C)C(=O)C1CCC1 10 -2 2
C[C@H]1CN([C@@H](C)CO)C(=O)c2ccccc2-c2ccccc2CO[C@H]1CN(C)Cc1ccc2c(c1)OCO2 24 -24 -3
C[C@H](CO)N1C[C@H](C)[C@H](CN(C)S(=O)(=O)c2ccc(F)cc2)Oc2c(NS(=O)(=O)c3cn(C)cn3)cccc2C1=O -147 -1 2
C[C@@H]1CN([C@@H](C)CO)C(=O)c2cc(NC(=O)Nc3ccccc3)ccc2O[C@@H](C)CCCCO[C@@H]1CN(C)S(=O)(=O)c1ccc(Cl)cc1 -120 -87* nt
COc1ccc(NC(=O)Nc2ccc3c(c2)C(=O)N([C@H](C)CO)C[C@H](C)[C@H](CN(C)S(=O)(=O)c2ccc(Cl)cc2)OCCCC[C@@H](C)O3)cc1 33 -82* 10
Cc1ccc(S(=O)(=O)N(C)C[C@H]2OCCCC[C@H](C)Oc3ccc(NC(=O)Nc4ccc5c(c4)OCO5)cc3C(=O)N([C@H](C)CO)C[C@H]2C)cc1 nt -73 nt
C[C@@H]1CCCCO[C@H](CN(C)C(=O)Nc2ccc(C(F)(F)F)cc2)[C@H](C)CN([C@H](C)CO)C(=O)c2cc(NC(=O)Nc3ccc(F)cc3)ccc2O1 117* -81* 5

Source: PubChem BioAssay (Broad Institute)
